Rows were chosen to be rich in hits. Some 4.6% of all compounds tested hit in one or more screens of this group.
TRb-SRC2 inh – disrupts binding of human TR beta to SRC2; TRbeta-SRC2 peptide binding, fluorescence polarization; receptor liganded with 1 µM T3; Potency, µM (series often up to 106 µM), for inactives: at the top dose activity change, negative = inhibition, hits mostly inhibitors; hit rate 0.065% among 280,000; AID 1469;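 note: potency is the fitted concentration of half-maximal effect; plate controls were bound peptide for no effect and peptide without receptor for full effect; nearly all actives have a fitted effect of over 50% in size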
Target sequence (P10828 whole entry, looked up): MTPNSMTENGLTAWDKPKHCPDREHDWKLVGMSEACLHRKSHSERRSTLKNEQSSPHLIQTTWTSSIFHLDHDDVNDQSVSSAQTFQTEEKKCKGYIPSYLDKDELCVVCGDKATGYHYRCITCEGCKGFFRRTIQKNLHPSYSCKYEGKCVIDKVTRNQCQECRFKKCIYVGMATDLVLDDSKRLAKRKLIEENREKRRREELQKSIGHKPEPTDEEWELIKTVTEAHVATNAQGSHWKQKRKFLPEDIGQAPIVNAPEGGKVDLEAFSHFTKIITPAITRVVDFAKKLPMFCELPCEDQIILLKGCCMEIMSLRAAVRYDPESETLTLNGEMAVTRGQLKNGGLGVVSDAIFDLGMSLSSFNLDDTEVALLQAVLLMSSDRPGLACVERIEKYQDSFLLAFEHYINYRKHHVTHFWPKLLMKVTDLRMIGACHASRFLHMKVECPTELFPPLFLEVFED
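Decrease in fluorescence polarization of 20 nM Texas Red SRC2 coactivator peptide flagged inhibition of its binding to 0.6 uM TRb LBD; 1 uM T3 included, incubation 5 hr, ex 555/em 632 nm.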
Tau fibril ThT – tau fibrillization inhibition (ThT binding); recombinant tau K18 P301L, heparin-induced fibrillization, ThT fluorescence; hit rate 2.1% among 270,000; Potency, µM (highest dose often 57.4 µM), for inactives: top-dose activity, negative = inhibition, hits mostly inhibitors; P10636; note: potency is the fitted concentration of half-maximal effect; nearly all actives have a fitted effect of over 55% in size
Target sequence (P10636 561-689 P618L limits assumed): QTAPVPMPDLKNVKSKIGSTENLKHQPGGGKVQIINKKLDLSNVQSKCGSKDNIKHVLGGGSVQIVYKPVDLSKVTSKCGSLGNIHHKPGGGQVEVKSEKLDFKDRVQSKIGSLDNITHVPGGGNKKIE
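Heparin-induced fibrillization of the P301L-mutant K18 repeat-domain fragment of human tau was followed by ThT binding in quantitative high-throughput format.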
PNC inhibitor – inhibitors of perinucleolar compartment assembly; PC3M PTB-GFP, PNC prevalence imaging, 16 h; stronger effect = lower value; activity change (PNC), negative = inhibition, % at 10 µM; hit rate 3.1% among 140,000;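 active = readout at or below -70, meaning at least 70% loss of cells showing the perinucleolar compartment, a nuclear body marking cancer cells; inconclusive = readout between -30 and a set limit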;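 note: plate controls were DMSO wells for no effect and camptothecin positive control wells for full effect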
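Compounds are pinned in duplicate onto adhered PC3M cells stably expressing GFP-tagged PTB and incubated 16 h at 37 C. Cells are then fixed, nuclei stained with Hoechst, and PNC-positive cells counted.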
TR SRC2 fluor cs – counter-screen for TRb-SRC2 inhibitors: fluorescence interference; Potency, µM (series often up to 106 µM), inactives show at the highest dose fluorescence change, negative = quenching; hit rate 0.29% among 280,000; TRb/SRC2 Texas Red total fluorescence interference; active = well fitted curve in either direction with a large enough effect; inconclusive = small, poorly fitted or top-dose-only effect; note: potency is the fitted concentration of half-maximal effect
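Human TRb ligand-binding domain at 0.6 uM with 20 nM Texas Red SRC2 peptide in Tris buffer containing 1 uM T3 and 5% DMSO, incubated with compound 5 h at ambient temperature. Total fluorescence (555/632 nm) calculated as parallel + 2 × perpendicular.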
Tau fibril FP – tau fibrillization inhibition (FP); K18 P301L tau heparin fibrillization, Alexa594 FP, 6 h; Potency, µM (series often up to 57.7 µM), inactives show at the top dose activity, negative = inhibition, most hits filed as inhibitors; hit rate 0.39% among 280,000; AID 1468; note: potency is the fitted concentration of half-maximal effect; nearly all actives have a fitted effect of over 55% in size
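Heparin (20 uM) drove fibril formation of recombinant tau K18 P301L, 15 uM unlabeled with 0.24 uM Alexa 594 label, for 6 hr at 37 C in 100 mM sodium acetate pH 7. Fluorescence polarization (555/632 nm) read 1 hr after 30 uM ThT.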
Tau fluor counter – counter-screen for tau fibril formation inhibitors. tau K18 P301L (four-repeat tau fragment) Alexa594 fluorescence, heparin fibrillization. Potency, µM (series often up to 57.7 µM), for inactives: at the top dose activity change, negative = decrease. hit rate 0.93% among 280,000. AID 1463; note: potency is the fitted concentration of half-maximal effect; nearly all actives have a fitted effect of over 55% in size
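Human K18 P301L tau (15 uM unlabeled plus 0.24 uM Alexa 594-labeled, final) in 100 mM sodium acetate pH 7 was mixed with compound and 20 uM heparin and incubated 6 hr at 37 C.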
* = called active by the depositor; [ ] = remark or other dose. Unless noted, calls come from the whole dose curve; as a rule, active = well fitted curve in the direction sought with a large enough effect; inconclusive = small, poorly fitted or top-dose-only effect, or another doubt; inactive = no such curve, though single readings can be large; an effect the other way counts as inactive or inconclusive. Unless noted, % is set by controls: 0 for no effect and ±100 for the full control effect.

For Cc1cccc(CN2CCN(CC(=O)NCCCN3CCN(c4ccc(F)cc4)CC3)C2=O)c1 the results were TRb-SRC2 inh -2%, Tau fibril ThT -16%, PNC inhibitor inconclusive, TR SRC2 fluor cs -6%, Tau fibril FP 7% and Tau fluor counter -6%.
For Cc1cccc(N=Nc2c(N)n[nH]c2-c2ccc(Cl)cc2)c1 the results were TRb-SRC2 inh -4%, Tau fibril ThT inconclusive, PNC inhibitor -6, TR SRC2 fluor cs -1%, Tau fibril FP inconclusive and Tau fluor counter 8.9µM*[quencher].
For O=C1CCCN1CCC1CCN(C2CC(=O)N(c3ccc(F)cc3)C2=O)CC1 (stereo not drawn) the results were TRb-SRC2 inh -3%, Tau fibril ThT -17%, PNC inhibitor -112*, TR SRC2 fluor cs 2%, Tau fibril FP 4% and Tau fluor counter 2%.
O=C(N/N=C/c1ccccn1)c1sc2ccccc2c1Cl was read as TRb-SRC2 inh 0%, Tau fibril ThT inconclusive, TR SRC2 fluor cs -3%, Tau fibril FP -8% and Tau fluor counter inconclusive.
Screening C=CCOc1ccccc1CNc1ccc2c(c1)OCCO2 returned TRb-SRC2 inh -3%, Tau fibril ThT 18µM*, TR SRC2 fluor cs -1%, Tau fibril FP 0% and Tau fluor counter inconclusive.
For C=CCOc1ccc(C2NC(=S)NC3=C2CCc2ccccc23)cc1 (stereo not drawn) the results were TRb-SRC2 inh 2%, Tau fibril ThT inconclusive, TR SRC2 fluor cs -1%, Tau fibril FP -2% and Tau fluor counter -21%.
`CC(C)CCNC(=O)c1c[nH]c2ccc(S(=O)(=O)Nc3cccc(C(F)(F)F)c3)cc2c1=O` gave TRb-SRC2 inh 0%, Tau fibril ThT 6%, TR SRC2 fluor cs 1%, Tau fibril FP 14µM* and Tau fluor counter inconclusive.
For O=C(O)c1cccc(Nc2cc(Cl)c3nonc3c2[N+](=O)[O-])c1 the results were TRb-SRC2 inh 6%, Tau fibril ThT 3.5µM*, TR SRC2 fluor cs -4%, Tau fibril FP 2% and Tau fluor counter inconclusive.
Screening CCCCCNC(=O)CC1Nc2c3ccccc3nc(=S)n2C1=O (stereo not drawn) returned TRb-SRC2 inh -3%, Tau fibril ThT -9%, PNC inhibitor 47, TR SRC2 fluor cs 1%, Tau fibril FP 1% and Tau fluor counter -5%.
For O=[N+]([O-])c1cc(/C=N/n2cnnc2)ccc1N1CCCC1 the results were TRb-SRC2 inh -7%, Tau fibril ThT 7.9µM*, TR SRC2 fluor cs -1%, Tau fibril FP 5% and Tau fluor counter -9%.
For COCCn1c(SCC(=O)NNC(=O)c2ccccc2)nc2ccccc2c1=O the results were TRb-SRC2 inh 0%, Tau fibril ThT -5%, PNC inhibitor inconclusive, TR SRC2 fluor cs 0%, Tau fibril FP -2% and Tau fluor counter 0%.
`O=C(c1coc2ccc(O)cc12)C1CC1` gave TRb-SRC2 inh 3%, Tau fibril ThT -11%, PNC inhibitor inconclusive, TR SRC2 fluor cs 0%, Tau fibril FP 12% and Tau fluor counter -4%.
`COc1ccc(C(CC(=O)O)NC(=O)COc2ccc(C)cc2)cc1OC` (stereo not drawn) gave TRb-SRC2 inh 6%, Tau fibril ThT -11%, PNC inhibitor 17, TR SRC2 fluor cs -3%, Tau fibril FP -4% and Tau fluor counter -12%.
`CC(=O)NC(Cc1c[nH]c2ccccc12)C(=O)OCC(=O)Nc1cc(C)on1` (stereo not drawn) gave TRb-SRC2 inh -5%, Tau fibril ThT -15%, PNC inhibitor -92*, TR SRC2 fluor cs 3%, Tau fibril FP -5% and Tau fluor counter -9%.
Screening O[C@@H](CNC[C@H](O)c1ccccc1)c1ccccc1 returned TRb-SRC2 inh -5%, Tau fibril ThT 6%, PNC inhibitor -100*, TR SRC2 fluor cs -1%, Tau fibril FP -6% and Tau fluor counter 8%.
CCOCCCNC(=O)Cn1cc2c(n1)CCCCC2 was read as TRb-SRC2 inh -6%, Tau fibril ThT -5%, PNC inhibitor inconclusive, TR SRC2 fluor cs 1%, Tau fibril FP 2% and Tau fluor counter -3%.
N#CC1=C(Nc2ccccc2Cl)SC(c2ccccc2O)NC1=O (stereo not drawn) was read as TRb-SRC2 inh 5%, Tau fibril ThT inconclusive, TR SRC2 fluor cs -3%, Tau fibril FP 32µM* and Tau fluor counter -25%.
For COc1ccc(C2=NNC(=Nc3cc(S(=O)(=O)N(C)C)ccc3C)SC2)c(OC)c1 the results were TRb-SRC2 inh -2%, Tau fibril ThT inconclusive, TR SRC2 fluor cs -5%, Tau fibril FP -17% and Tau fluor counter -16%.
O=C(N/N=C1\C/C(=N\NC(=O)c2ccncc2)c2ccccc21)c1ccncc1 was read as TRb-SRC2 inh 12%, Tau fibril ThT 10µM*, TR SRC2 fluor cs -4%, Tau fibril FP inconclusive and Tau fluor counter inconclusive.
CC12CCC(C(=O)NCCc3ccccc3)(OC1=O)C2(C)C (stereo not drawn) was read as TRb-SRC2 inh 5%, Tau fibril ThT -5%, TR SRC2 fluor cs -2%, Tau fibril FP -4% and Tau fluor counter -5%.
For Cc1ccc(CN(C(=O)COc2ccc([N+](=O)[O-])cc2)c2ccccn2)o1 the results were TRb-SRC2 inh 1%, Tau fibril ThT -9%, TR SRC2 fluor cs 5%, Tau fibril FP -3% and Tau fluor counter -16%.
For CC(C)(C)c1ccc(/C=N/Nc2cccc(C(=O)O)c2)cc1 the results were TRb-SRC2 inh -1%, Tau fibril ThT inconclusive, TR SRC2 fluor cs -2%, Tau fibril FP 9% and Tau fluor counter -5%.
For CC(c1ccco1)N(C(=O)c1ccccc1NS(=O)(=O)c1cccc([N+](=O)[O-])c1)c1ccccn1 (stereo not drawn) the results were TRb-SRC2 inh -5%, Tau fibril ThT inconclusive, PNC inhibitor -102*, TR SRC2 fluor cs 1%, Tau fibril FP -3% and Tau fluor counter -10%.
For COc1ccc(-c2cnnc(N/N=C/c3ccc(O)c(O)c3)n2)cc1 the results were TRb-SRC2 inh 13%, Tau fibril ThT 2.5µM*, PNC inhibitor -2, TR SRC2 fluor cs -7%, Tau fibril FP inconclusive and Tau fluor counter inconclusive.
For COc1cc(NC(=O)Cn2nc(C(F)(F)F)c3c2CCCC3)c(OC)cc1Cl the results were TRb-SRC2 inh 3%, Tau fibril ThT 4%, TR SRC2 fluor cs 0%, Tau fibril FP -6% and Tau fluor counter -13%.
`O=C(O)CN1C(=O)/C(=C/c2ccc(SCc3ccccc3)o2)SC1=S` gave TRb-SRC2 inh 6%, Tau fibril ThT 13µM*, TR SRC2 fluor cs -9%, Tau fibril FP -8% and Tau fluor counter -11%.

Compound activity: PubChem, National Center for Advancing Translational Sciences (NCATS)
